The full data set covers some 7,900 targets. This sample favours those with a hit. About 0.6% of all pairs of compound and target were hits. Values without a mark were called inactive.
Tests used:
Assay in all cases: log2 fold change, soluble protein after heating vs DMSO (PISA); higher = thermal stabilisation; K562 cells, 10 uM, 30 min; active = over 0.2 and 3.5 SD of the protein, either way, in both replicates (recomputed)
[1] = compound: COC1=CC=C(C=C1)CN2C=CC3=C2C=C(C=C3)C(=O)NO
How it was run: (§1)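 Soluble protein was defined as the supernatant after 21,000xg for 90 min. It came from K562 cells at 2×10^6 cells/mL given 10 μM compound for 30 min, heated in aliquots for 3 min across 48°C-58°C, pooled, and extracted in PBS with 0.5% NP-40 at 4°C, and was quantified by TMTpro 16plex LC-MS/MS with equalised channel sums. Thermal stability against control samples, from duplicates, is reported as log2 fold change.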

[2] = compound: CON(C)C(=O)N1N=C(c2cc(F)ccc2F)S[C@@]1(CCCN)c1ccccc1 [filanesib]
How it was run: as §1

[3] = compound: CO[C@H]1C[C@@H]2CC[C@@H](C)[C@@](O)(O2)C(=O)C(=O)N2CCCC[C@H]2C(=O)O[C@H]([C@H](C)C[C@@H]2CC[C@H](n3cnnn3)[C@H](OC)C2)CC(=O)[C@H](C)/C=C(\C)[C@@H](O)[C@@H](OC)C(=O)[C@H](C)C[C@H](C)/C=C/C=C/C=C/1C [zotarolimus]
How it was run: as §1

[4] = compound: COc1cc(C(=O)O)ccc1NC(=O)[C@@H]1N[C@@H](CC(C)(C)C)[C@](C#N)(c2ccc(Cl)cc2F)[C@H]1c1cccc(Cl)c1F [idasanutlin]
How it was run: as §1

[5] = compound: COc1cc(Nc2ncc3c(n2)-c2ccc(Cl)cc2C(c2c(F)cccc2OC)=NC3)ccc1C(=O)O [alisertib]
How it was run: as §1

[6] = compound: COc1cc2nc(-c3cc(F)ccc3O)nc(N[C@@H]3CNC[C@H]3C(C)(C)O)c2cc1OC
How it was run: as §1

[7] = compound: COc1cc2ncnc(Nc3ccc(F)c(Cl)c3)c2cc1OCCCN1CCOCC1 [gefitinib]
How it was run: as §1

[8] = compound: COc1cccc2cc(-c3nc([C@H]4CC[C@H](C(=O)O)CC4)n4ncnc(N)c34)[nH]c12
How it was run: as §1

[9] = compound: CS(=O)(=O)CCNCc1ccc(-c2ccc3ncnc(Nc4ccc(OCc5cccc(F)c5)c(Cl)c4)c3c2)o1 [lapatinib]
How it was run: as §1

[10] = compound: CS(=O)(=O)N1CCN(Cc2cc3nc(-c4cccc5[nH]ncc45)nc(N4CCOCC4)c3s2)CC1 [pictilisib]
How it was run: as §1

[11] = compound: CS(=O)(=O)c1ccc(-c2cnc(N)c(C(=O)Nc3ccccc3)n2)cc1
How it was run: as §1

[12] = compound: C[C@@H](Oc1cc(-c2cnn(C3CCNCC3)c2)cnc1N)c1c(Cl)ccc(F)c1Cl [crizotinib]
How it was run: as §1

[13] = compound: C[C@@H]1COCCN1C2=NC(=NC(=C2)C3(CC3)S(=O)(=O)C)C4=C5C=CNC5=CC=C4
How it was run: as §1

[14] = compound: C[C@H](C1=CC=C(C=C1)C(=O)NC2=C3C=CNC3=NC=C2)N
How it was run: as §1

[15] = compound: C[C@H](Nc1ncnc2nc[nH]c12)c1cc2cccc(Cl)c2c(=O)n1-c1ccccc1 [duvelisib]
How it was run: as §1

[16] = compound: Cc1cc(Nc2cc(CN3CCOCC3)c3nc(C)c(Cc4ccc(Cl)cc4F)n3n2)n[nH]1 [gandotinib]
How it was run: as §1

[17] = compound: Cc1cc(Nc2cc(N3CCN(C)CC3)nc(Sc3ccc(NC(=O)C4CC4)cc3)n2)n[nH]1 [tozasertib]
How it was run: as §1

[18] = compound: Cc1cc(SCc2sc(-c3ccc(C(F)(F)F)cc3)nc2C)ccc1OCC(=O)O
How it was run: as §1

[19] = compound: Cc1ccc(-n2nc(C(C)(C)C)cc2NC(=O)Nc2ccc(OCCN3CCOCC3)c3ccccc23)cc1 [doramapimod]
How it was run: as §1

[20] = compound: Cc1ccc(C(=O)N(CCCN)[C@@H](c2nc3cc(Cl)ccc3c(=O)n2Cc2ccccc2)C(C)C)cc1 [ispinesib]
How it was run: as §1

UniProt Q8N4S0, sequence (Q8N4S0 whole entry, looked up): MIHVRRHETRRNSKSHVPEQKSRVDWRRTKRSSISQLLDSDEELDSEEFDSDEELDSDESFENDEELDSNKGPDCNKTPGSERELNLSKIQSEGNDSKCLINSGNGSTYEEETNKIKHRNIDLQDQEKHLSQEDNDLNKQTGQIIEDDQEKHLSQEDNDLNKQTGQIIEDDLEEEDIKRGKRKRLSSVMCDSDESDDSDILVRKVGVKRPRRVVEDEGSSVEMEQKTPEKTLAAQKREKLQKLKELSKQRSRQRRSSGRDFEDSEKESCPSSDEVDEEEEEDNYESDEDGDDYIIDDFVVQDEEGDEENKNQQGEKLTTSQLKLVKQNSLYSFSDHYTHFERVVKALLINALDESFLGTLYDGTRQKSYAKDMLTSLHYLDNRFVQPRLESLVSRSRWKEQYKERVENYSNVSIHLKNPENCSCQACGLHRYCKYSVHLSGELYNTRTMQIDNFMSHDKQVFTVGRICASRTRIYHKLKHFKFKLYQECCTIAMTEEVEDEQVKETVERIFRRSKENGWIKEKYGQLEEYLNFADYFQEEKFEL
UniProt O95628, sequence (O95628 whole entry, looked up): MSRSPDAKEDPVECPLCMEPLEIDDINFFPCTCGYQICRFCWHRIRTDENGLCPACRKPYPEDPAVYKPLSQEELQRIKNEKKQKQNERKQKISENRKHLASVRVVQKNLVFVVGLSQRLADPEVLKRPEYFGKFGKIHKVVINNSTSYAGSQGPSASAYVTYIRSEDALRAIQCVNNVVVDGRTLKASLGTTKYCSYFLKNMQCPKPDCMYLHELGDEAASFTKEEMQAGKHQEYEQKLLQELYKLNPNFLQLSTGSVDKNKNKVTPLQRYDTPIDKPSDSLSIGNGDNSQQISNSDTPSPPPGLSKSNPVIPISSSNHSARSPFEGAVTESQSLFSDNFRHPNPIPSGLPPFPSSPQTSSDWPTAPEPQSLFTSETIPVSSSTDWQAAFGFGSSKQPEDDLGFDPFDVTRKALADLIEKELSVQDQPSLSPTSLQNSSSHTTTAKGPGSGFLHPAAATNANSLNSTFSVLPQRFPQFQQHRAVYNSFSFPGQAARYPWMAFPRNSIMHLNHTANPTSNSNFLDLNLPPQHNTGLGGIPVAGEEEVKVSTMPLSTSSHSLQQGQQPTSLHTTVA
UniProt Q00537, sequence (Q00537 whole entry, looked up): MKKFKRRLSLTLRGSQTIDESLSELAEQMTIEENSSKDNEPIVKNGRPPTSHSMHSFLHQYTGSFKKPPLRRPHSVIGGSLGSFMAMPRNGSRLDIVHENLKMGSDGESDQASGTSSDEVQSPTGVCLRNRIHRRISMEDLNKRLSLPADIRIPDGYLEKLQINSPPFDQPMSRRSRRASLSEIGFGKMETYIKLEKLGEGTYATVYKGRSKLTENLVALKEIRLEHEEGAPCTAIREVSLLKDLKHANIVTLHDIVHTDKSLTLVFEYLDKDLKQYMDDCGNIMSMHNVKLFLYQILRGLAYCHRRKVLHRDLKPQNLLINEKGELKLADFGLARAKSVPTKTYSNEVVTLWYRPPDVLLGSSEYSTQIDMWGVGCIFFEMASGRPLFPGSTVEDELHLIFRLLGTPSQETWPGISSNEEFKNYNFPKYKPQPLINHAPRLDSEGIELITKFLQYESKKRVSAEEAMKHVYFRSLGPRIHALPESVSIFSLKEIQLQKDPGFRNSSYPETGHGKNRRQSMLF
UniProt P15954, sequence (P15954 whole entry, looked up): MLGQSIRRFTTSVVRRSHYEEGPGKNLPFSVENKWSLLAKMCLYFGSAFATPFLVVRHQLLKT
UniProt O75503, sequence (O75503 whole entry, looked up): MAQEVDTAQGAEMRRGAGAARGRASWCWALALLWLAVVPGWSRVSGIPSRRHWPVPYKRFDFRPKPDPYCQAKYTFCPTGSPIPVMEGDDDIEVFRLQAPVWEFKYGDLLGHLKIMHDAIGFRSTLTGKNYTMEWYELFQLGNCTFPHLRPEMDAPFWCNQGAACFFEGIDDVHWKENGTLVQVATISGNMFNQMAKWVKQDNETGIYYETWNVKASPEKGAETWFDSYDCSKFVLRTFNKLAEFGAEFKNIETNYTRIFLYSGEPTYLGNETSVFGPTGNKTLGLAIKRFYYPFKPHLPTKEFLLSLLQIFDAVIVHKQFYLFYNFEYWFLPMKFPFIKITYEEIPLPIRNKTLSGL
UniProt P30305, sequence (P30305 whole entry, looked up): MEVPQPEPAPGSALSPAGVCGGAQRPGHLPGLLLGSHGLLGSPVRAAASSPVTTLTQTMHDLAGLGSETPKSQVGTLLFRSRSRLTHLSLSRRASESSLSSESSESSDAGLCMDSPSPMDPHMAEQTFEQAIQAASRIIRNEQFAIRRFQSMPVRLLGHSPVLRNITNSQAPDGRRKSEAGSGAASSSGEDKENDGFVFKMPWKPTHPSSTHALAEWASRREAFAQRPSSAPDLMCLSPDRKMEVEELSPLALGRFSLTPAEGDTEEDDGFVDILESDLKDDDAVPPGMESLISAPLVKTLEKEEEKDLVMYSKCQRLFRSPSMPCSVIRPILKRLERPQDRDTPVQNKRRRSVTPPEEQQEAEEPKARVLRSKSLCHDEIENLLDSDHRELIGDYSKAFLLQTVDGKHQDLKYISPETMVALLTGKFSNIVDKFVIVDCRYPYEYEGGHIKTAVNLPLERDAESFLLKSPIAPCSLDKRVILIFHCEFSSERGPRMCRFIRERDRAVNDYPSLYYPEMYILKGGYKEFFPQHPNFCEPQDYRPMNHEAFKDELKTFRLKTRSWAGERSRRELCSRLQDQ
UniProt Q13901, sequence (Q13901 whole entry, looked up): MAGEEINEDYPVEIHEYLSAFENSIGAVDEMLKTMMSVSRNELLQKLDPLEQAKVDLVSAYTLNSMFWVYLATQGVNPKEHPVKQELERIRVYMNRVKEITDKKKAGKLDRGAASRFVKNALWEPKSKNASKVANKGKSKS
UniProt Q9NPF2, sequence (Q9NPF2 whole entry, looked up): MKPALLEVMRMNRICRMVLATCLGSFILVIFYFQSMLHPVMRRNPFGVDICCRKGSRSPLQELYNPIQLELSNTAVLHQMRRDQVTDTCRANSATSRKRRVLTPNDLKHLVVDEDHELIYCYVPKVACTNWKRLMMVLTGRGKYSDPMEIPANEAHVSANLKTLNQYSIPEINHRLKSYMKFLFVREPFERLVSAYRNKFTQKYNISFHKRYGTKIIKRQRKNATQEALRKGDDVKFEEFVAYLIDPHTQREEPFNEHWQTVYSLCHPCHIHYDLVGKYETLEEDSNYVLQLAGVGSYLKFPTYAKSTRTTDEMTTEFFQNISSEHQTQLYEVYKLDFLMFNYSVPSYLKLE
UniProt P51798, sequence (P51798 whole entry, looked up): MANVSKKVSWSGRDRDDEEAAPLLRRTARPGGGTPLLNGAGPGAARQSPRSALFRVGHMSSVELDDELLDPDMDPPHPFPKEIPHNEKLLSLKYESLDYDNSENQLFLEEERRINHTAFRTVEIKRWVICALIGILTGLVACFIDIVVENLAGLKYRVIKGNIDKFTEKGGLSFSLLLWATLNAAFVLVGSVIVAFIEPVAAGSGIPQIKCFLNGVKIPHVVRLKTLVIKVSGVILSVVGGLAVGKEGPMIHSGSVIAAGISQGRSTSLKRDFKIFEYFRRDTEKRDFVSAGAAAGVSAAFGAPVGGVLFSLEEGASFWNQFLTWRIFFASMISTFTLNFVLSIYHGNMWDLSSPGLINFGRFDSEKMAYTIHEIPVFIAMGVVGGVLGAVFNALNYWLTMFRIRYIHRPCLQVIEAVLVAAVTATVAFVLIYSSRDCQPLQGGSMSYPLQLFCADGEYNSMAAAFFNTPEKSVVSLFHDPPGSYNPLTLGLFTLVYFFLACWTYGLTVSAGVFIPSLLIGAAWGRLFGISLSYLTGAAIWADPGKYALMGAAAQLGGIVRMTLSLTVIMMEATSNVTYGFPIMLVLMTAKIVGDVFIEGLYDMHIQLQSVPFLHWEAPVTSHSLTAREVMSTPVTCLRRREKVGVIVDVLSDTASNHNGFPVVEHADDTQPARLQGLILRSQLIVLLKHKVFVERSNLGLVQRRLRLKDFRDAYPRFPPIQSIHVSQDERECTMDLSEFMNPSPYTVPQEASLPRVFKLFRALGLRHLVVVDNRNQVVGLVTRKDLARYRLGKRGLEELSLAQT
UniProt Q53ET0, sequence (Q53ET0 whole entry, looked up): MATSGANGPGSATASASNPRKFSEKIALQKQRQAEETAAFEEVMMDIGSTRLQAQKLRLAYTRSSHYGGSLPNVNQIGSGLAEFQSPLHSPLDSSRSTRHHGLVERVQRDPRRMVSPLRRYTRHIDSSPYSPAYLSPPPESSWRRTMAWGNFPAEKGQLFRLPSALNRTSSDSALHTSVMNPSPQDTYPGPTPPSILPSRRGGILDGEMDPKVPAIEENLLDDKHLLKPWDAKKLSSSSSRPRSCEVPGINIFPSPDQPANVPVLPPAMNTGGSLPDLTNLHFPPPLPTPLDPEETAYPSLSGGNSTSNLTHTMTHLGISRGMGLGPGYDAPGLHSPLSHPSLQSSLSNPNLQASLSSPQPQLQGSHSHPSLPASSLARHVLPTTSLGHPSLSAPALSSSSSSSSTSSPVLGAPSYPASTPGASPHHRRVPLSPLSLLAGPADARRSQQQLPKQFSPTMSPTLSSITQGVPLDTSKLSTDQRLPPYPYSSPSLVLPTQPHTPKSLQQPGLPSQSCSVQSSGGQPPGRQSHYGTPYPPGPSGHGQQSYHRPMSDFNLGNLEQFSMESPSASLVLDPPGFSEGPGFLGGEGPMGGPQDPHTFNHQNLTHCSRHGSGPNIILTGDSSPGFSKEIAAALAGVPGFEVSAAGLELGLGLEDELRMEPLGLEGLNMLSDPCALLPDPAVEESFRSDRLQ
UniProt Q8N668, sequence (Q8N668 whole entry, looked up): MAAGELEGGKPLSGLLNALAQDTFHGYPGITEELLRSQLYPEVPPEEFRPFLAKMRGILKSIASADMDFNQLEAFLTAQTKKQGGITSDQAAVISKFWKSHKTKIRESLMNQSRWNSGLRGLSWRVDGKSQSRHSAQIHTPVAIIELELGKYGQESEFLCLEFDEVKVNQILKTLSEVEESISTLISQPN
UniProt Q9NRR8, sequence (Q9NRR8 whole entry, looked up): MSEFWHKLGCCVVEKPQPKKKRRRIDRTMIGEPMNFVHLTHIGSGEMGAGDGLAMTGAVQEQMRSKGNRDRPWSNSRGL

Target | log2 fold change [1] | log2 fold change [2] | log2 fold change [3] | log2 fold change [4] | log2 fold change [5] | log2 fold change [6] | log2 fold change [7] | log2 fold change [8] | log2 fold change [9] | log2 fold change [10] | log2 fold change [11] | log2 fold change [12] | log2 fold change [13] | log2 fold change [14] | log2 fold change [15] | log2 fold change [16] | log2 fold change [17] | log2 fold change [18] | log2 fold change [19] | log2 fold change [20]
COQ7 (UniProt Q99807) | 0.001 | -0.098 | -0.081 | 0.026 | 0.115 | 0.011 | 0.055 | 0.031 | 0.042 | 0.074 | 0.113 | -0.163 | 0.062 | 0.007 | 0.067 | -0.359 (active) | -0.05 | 0.019 | 0.009 | -0.181
CLUH (UniProt O75153) | -0.026 | 0.07 | 0.028 | -0.074 | -0.072 | -0.022 | -0.001 | -0.152 | 0.006 |  | -0.001 | -0.094 | 0.348 (active) | 0.094 | 0.698 (active) | -0.037 | -0.024 | 0.01 | 0.02 | 0.043
CHST11 (UniProt Q9NPF2) | 0.153 | 0.016 | 0.061 | -0.016 | -0.248 | -0.19 | -0.013 | 0.012 | 0.297 | -0.025 | 0.056 | -0.106 | -0.037 | 0.019 |  | 0.029 | -0.033 |  | 0.087 | -0.068
CDC25B isoform 4 (UniProt P30305) | -0.038 | 0.005 | -0.056 | 0.052 | -0.018 | 0.026 | -0.013 | 0.068 | -0.012 | 0.03 | -0.104 |  | -0.216 | -0.057 |  | 0.122 |  |  | 0.132 | 0.019
CLASP2 isoform 3 (UniProt O75122) | 0.021 | 0.068 | 0.033 | -0.024 | -0.021 | 0.055 | -0.002 | 0.003 | -0.009 |  | -0.035 | -0.201 | 0.044 | -0.029 | 0.047 | -0.314 (active) | -0.06 | 0.074 | -0.007 | -0.054
CSTF2 (UniProt P33240) | -0.052 | 0.005 | -0.009 | 0.013 | -0.016 | -0.005 | -0.07 | 0.023 | 0.021 | 0.069 | 0.016 | 0.075 | 0.14 | -0.042 | 0.029 | 0.048 | 0.033 | -0.011 | 0.028 | 0.068
CLN5 (UniProt O75503) | 0.021 | -0.385 | 0.075 | 0.049 | 0.265 | -0.65 | -0.341 | 0.27 | -0.028 |  | 0.136 | -0.733 | 0.06 | 0.046 | 0.093 | -0.077 | -0.115 | 0.073 | 0.044 | 
CLCN7 (UniProt P51798) | 0.112 | -0.294 (active) | 0.008 | -0.006 | -0.084 | -0.077 | -0.144 | 0.023 | -0.011 |  | -0.037 | -0.814 (active) | 0.018 | -0.091 | -0.089 | -0.193 | -0.031 | 0.028 | -0.008 | -0.952 (active)
CRTC2 (UniProt Q53ET0) | -0.004 | -0.019 |  | 0.086 | 0 | -0.509 (active) | -0.056 | 0.066 | 0.079 |  | -0.02 | -0.077 | 0.08 |  |  |  | -0.057 |  | 0.062 | 0.012
CCDC82 (UniProt Q8N4S0) | -0.356 |  | 0.013 | 0 | 0.034 | -0.013 | 0.052 | -0.102 | 0.043 |  |  | 0.148 | -0.174 | 0.015 | -0.223 |  | -0.106 | -0.119 | -0.165 | -0.026
CDK17 isoform 2 (UniProt Q00537) | -0.031 | -0.024 | -0.208 | 0.03 | 0.508 | 0.051 |  | 0.103 | 0.049 | 0.158 | 0.087 | -0.082 | -0.035 | 0.076 | -0.006 | 0.057 |  | 0.126 | 0.028 | 
COX7C (UniProt P15954) | 0.12 | 0.009 |  | 0.114 | -0.016 | -0.069 | 0.059 | -0.053 | 0.008 | -0.288 | 0.025 | 0.147 | 0.028 |  | -0.04 | 0.043 | -0.015 | -0.114 | -0.072 | -0.096
CDC42SE1 (UniProt Q9NRR8) | -0.011 | -0.049 | 0 | -0.093 | 0.003 | 0.036 | -0.025 | -0.168 | -0.088 |  | 0 | -0.099 | 0.16 | -0.031 | 0.029 |  | -0.106 | -0.04 | -0.06 | -0.341
COMMD1 (UniProt Q8N668) | 0.054 | 0.06 |  |  | -0.151 | 0.029 | -0.01 | -0.04 | -0.029 | 0.006 | -0.108 | -0.022 | -0.092 |  |  | 0.42 (active) | -0.049 |  | 0.009 | -0.112
CRYM-AS1 (UniProt A6NIL9) | 0.159 | 0.047 | 0.146 | -0.364 | 0.037 |  | -0.16 | -0.041 |  | 0.109 | 0.2 | -0.077 | -0.132 | -0.08 | -0.035 | -0.299 | -0.079 | -0.024 | -0.144 | 0.022
CNOT4 isoform 9 (UniProt O95628) | -0.018 |  | -0.373 (active) | -0.334 (active) | 0.018 | 0.106 | 0.053 | 0.019 | -0.083 | 0.045 |  | -0.094 |  | 0.484 (active) | -0.076 | -0.059 | -0.028 | -0.086 | 0.274 | -0.102
C1D (UniProt Q13901) | -0.171 | -0.041 |  | 0.12 | -0.138 | -0.101 | 0.043 | -0.027 | 0.006 | 0.012 | -0.073 | 0.06 | -0.107 |  |  | 0.01 | 0.005 |  | -0.089 | 0.007
CRTC1 isoform 2 (UniProt Q6UUV9) | -0.39 (active) | -0.002 |  | -0.021 |  | 0.138 |  |  | 0.028 | -0.013 | -0.068 | -0.016 | 0.192 |  | 0.139 | 0.008 | -0.004 | -0.076 | 0.005 | -0.11
